Measurements from PubChem BioAssay AID1903 (Southern Research Specialized Biocontainment Screening …, 2009).
Among all 310,000 compounds or so, about 1,200 (0.39%) were called active. How the calls were made is not given here. Only a sample is shown. Potency and affinity values are given separately.

molecular target: Large T antigen (Simian virus 40) (UniProt P03070); assay: SV40 large T antigen inhibitors, biochemical (AID 1903); conditions: SV40 large T antigen ATPase/helicase inhibition assay; at 20 µM; active compounds read high
Sequence (P03070 whole entry, looked up): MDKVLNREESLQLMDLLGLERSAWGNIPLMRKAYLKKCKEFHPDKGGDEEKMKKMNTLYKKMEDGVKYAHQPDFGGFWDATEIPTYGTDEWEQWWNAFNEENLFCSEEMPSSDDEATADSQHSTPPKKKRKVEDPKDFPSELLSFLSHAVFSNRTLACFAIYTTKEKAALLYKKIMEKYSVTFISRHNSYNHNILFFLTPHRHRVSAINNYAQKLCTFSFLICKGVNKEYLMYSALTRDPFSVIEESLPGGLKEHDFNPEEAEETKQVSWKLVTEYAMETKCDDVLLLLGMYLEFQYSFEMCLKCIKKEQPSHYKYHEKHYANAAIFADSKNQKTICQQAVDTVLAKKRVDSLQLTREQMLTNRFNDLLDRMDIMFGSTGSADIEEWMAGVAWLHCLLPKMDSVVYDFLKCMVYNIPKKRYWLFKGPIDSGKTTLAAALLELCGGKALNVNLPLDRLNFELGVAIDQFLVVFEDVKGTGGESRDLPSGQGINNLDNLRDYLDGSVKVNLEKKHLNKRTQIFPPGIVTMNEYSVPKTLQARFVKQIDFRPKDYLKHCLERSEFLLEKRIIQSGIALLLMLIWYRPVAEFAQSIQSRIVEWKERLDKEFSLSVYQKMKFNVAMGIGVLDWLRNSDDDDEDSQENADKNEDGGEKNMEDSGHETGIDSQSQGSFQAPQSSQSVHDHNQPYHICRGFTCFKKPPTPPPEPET

inhibition, inactive:
O=C(CSc1nnc(Cc2ccccc2)n1Cc1ccco1)NC12CC3CC(CC(C3)C1)C2 3.4%, CN(C)C(=O)C1CCC(=O)N1Cc1cccs1 (stereo not given) 3.97%, COc1ccc(N=Cc2c(O)n(-c3ccc(OC)cc3)c(=O)c3ccccc23)cc1 17.6%, CCOc1ccccc1N1CC(C(=O)NCCOc2ccccc2OC)CC1=O (stereo not given) 3.13%, Cc1ccc(-c2nc(CS(=O)(=O)CC(=O)N3CCN(C)CC3)c(C)o2)cc1 6.58%, Cc1nc2scc(C)n2c(=O)c1S(=O)(=O)N1CCN(c2ccc([N+](=O)[O-])cc2)CC1 13.7%, CCc1ccc(N2CC(C(=O)NC3CC3)CC2=O)cc1 (stereo not given) 12.7%, Cc1ccccc1NC(=O)c1cccnc1 -1.13%, Cc1cc(F)ccc1NC(=O)c1cccnc1 3.85%, CCCOc1ccc(C(=O)N/N=C/c2ccc(-c3ccc(S(=O)(=O)Nc4ncccn4)cc3)o2)cc1 35.9%, CCOc1ccc(C(=O)N/N=C/c2ccc(-c3ccc(S(=O)(=O)Nc4ncccn4)cc3)o2)cc1 26.6%, Nc1cccc(CCc2nc3cc4ccccc4cc3[nH]2)c1 21.5%, Nc1ccc2oc(-c3cccs3)nc2c1 5.03%, Nc1ccc2nc(CCCCc3nc4ccccc4[nH]3)[nH]c2c1 32.7%, OCCCc1nc2ccccc2[nH]1 13.1%, c1ccc2[nH]c(CCCc3nc4ccccc4[nH]3)nc2c1 12.5%, O=[N+]([O-])c1ccc2nc(CCCO)[nH]c2c1 -0.4%, c1csc(-c2nc3ccccc3[nH]2)c1 -3.54%, c1ccc2[nH]c(CCCCc3nc4ccccc4[nH]3)nc2c1 5.68%, CCOC(=O)C1=C(COC(=O)/C=C/c2ccc(OC)cc2OC)NC(=O)NC1C (stereo not given) 3.33%, CCc1noc(C)c1C(=O)Oc1ccc(N(C)S(=O)(=O)c2ccccc2)cc1 12.4%, Cc1nn(-c2ccccc2)c(Cl)c1/C=N/NC(=O)c1ccnn1C 19.3%, O=C(O)c1ccc(/C=N/Nc2ccc(F)cc2F)cc1 9.08%, COc1cccc(CC(NC(C)=O)C(=O)NC2CCN(S(=O)(=O)c3ccc(NC(C)=O)cc3)CC2)c1 (stereo not given) 12.6%, COc1ccc(OC)c(N(CC(=O)NCc2ccccn2)S(C)(=O)=O)c1 5.82%, COc1ccc(/C=N/NC(=O)c2ccccc2OC)cc1COc1ccc(C)cc1 1.22%, O=C(c1ccc2c(c1)OCO2)N(c1ccc(F)cc1)C1C=CS(=O)(=O)C1 (stereo not given) -0.44%, CCOc1cc(/C=C/c2ccc3cccc([N+](=O)[O-])c3n2)ccc1O 3.61%, CCOc1cc(/C=C/c2cc(C(=O)O)c3ccccc3n2)ccc1O 31%, COc1ccc(/C=N/NC(=O)c2ccc(=O)n(C)c2)cc1OC 3.81%, CCC(=NC)C1=C(O)CC(c2ccccc2)CC1=O (stereo not given) 3.84%, CCC(=Nc1ccccc1OC)C1=C(O)CC(c2ccccc2)CC1=O (stereo not given) 2.58%, O=C1c2cccnc2C(=O)N1Cc1ccc(S(=O)(=O)NCc2ccco2)cc1 14.4%, N#C/C(=C\c1ccc(Br)s1)C(=O)N1CCN(c2ccccc2)CC1 7.79%, CN(C)C(CNC(=O)c1ccc2nc[nH]c2c1)c1ccccc1 (stereo not given) 12.7%, NC1=NC(=O)/C(=C\c2cccs2)S1 16.2%, NC1=NC(=O)/C(=C/c2cccs2)S1 3.51%, COc1cccc(C(=O)CN(C(=O)c2ccc(Cl)c(Cl)c2)N2C(=O)C3CCCCC3C2=O)c1 (stereo not given) 24.4%, COc1ccccc1C(=O)COC(=O)CCCN=C1NS(=O)(=O)c2ccccc21 11.1%, Nc1cc(-c2ccc(Br)cc2)[nH]n1 8.97%, Oc1ccc(Br)cc1-c1cc(-c2ccccc2)n[nH]1 23.6%, O=C1c2ccccc2CC1Sc1nnc(-c2ccccn2)o1 (stereo not given) 13.2%, CCC(Sc1nnnn1-c1ccccc1)C(=O)NC(C)c1ccccc1 (stereo not given) 1.1%, c1ccc(Nc2ccccc2)cc1 12.1%, Cc1ccc(Nc2ccccc2)cc1 9.98%, CN(Cc1nc(-c2cnccn2)no1)CC(O)c1ccccc1 (stereo not given) 9.11%, COc1cc(/C(C)=N\NC(=O)CSc2nc3ccccc3n2C)ccc1O 25.3%, C/C(=N\NC(=O)CSc1nnc(C)s1)c1ccc(O)cc1 26.9%, C/C(=N\NC(=O)CSc1nc2ccccc2[nH]1)c1ccncc1 5.69%, COc1ccc(/C(C)=N\NC(=O)CSc2nnc(C)s2)cc1 4.01%, Cc1ccc(CNC(=O)c2nn(C)c(C)c2[N+](=O)[O-])cc1 10.1%, O=S(=O)(NCC1CCCN(Cc2ccccc2O)C1)c1cccc2cccnc12 (stereo not given) 21.3%, S=C(NCCSCc1c(Cl)cccc1Cl)Nc1ccccc1 3.66%, O=C(NC(NC1CCS(=O)(=O)C1)C(Cl)(Cl)Cl)c1cccc(Cl)c1 (stereo not given) 26%, S=C(NCc1cccnc1)Nc1ccc2c(c1)OCO2 9.73%, c1cc(CNc2ccc3c(c2)OCO3)ccn1 25.9%, CCN(CC)c1ccc(NC(=O)COC(=O)/C=C/c2nc3ccccc3s2)cc1 37.1%, O=C(COC(=O)c1ccc2ccccc2n1)NCc1ccccc1 6.87%, O=C(COC(=O)c1cccs1)Nc1ccccc1 -1.96%, O=C(COC(=O)COc1ccccc1[N+](=O)[O-])Nc1cccc(Br)c1 -10.5%, CCN(c1ccc(NC(=O)COC(=O)c2cccs2)cc1)C(C)C 25.9%, COc1cccc(NC(=O)COC(=O)COc2ccccc2[N+](=O)[O-])c1 7.61%, CCCCCSc1nnc2c(n1)OC(C)N(C(C)=O)c1ccccc1-2 (stereo not given) 5.71%, N#Cc1nc(COc2ccccc2Cl)oc1NCc1ccco1 15.3%, Cc1cc(C)nc(SCCC(=O)Nc2ccccc2)n1 -11.3%, COc1cccc2cc(C(=O)NNC(=O)c3ccc(Br)cc3)c(=O)oc12 -2.17%, COc1ccc(/C=C/C(=O)Nc2cc(S(=O)(=O)N3CCCCC3)ccc2N2CCCCC2)cc1OC -6.48%, CC/C(=C\C(=O)c1ccncc1)Nc1ccc(Br)cc1 14.6%, O=C(COc1ccccc1C(=O)N/N=C\c1ccc(O)c(O)c1)N/N=C/c1ccc(O)c(O)c1 2.12%, COc1ccc2c(c1)c(C(=O)N/N=C/c1cccc(O)c1)c(C)n2C 14.4%, CC(C)(C)c1ccc(/C=N/NC(=O)C2CCCC2)cc1 13.3%, Cc1nonc1C(=O)N/N=C/c1ccccc1 -0.19%, COc1ccc2c(c1)c(C(=O)N/N=C/c1ccc(OC)c(OC)c1)c(C)n2C 13.7%, O=C(N/N=C/c1cccc(O)c1)N/N=C/c1cccc(O)c1 18.6%, C=C1CC(C(=O)N/N=C/c2ccccc2)C1 5.07%, Cc1nonc1C(=O)N/N=C/c1cccc(O)c1 8.34%, Cc1ccc2[nH]c(=O)c(CN(CC3CCCO3)S(=O)(=O)c3c(C)ccc4nsnc34)cc2c1 (stereo not given) -0.695%, CC(C)CC(CO)N1CCN(C(=O)c2ccccc2)CCC1=O (stereo not given) 16.2%, CSc1ncc(Cl)c(C(=O)Nc2ccccc2[N+](=O)[O-])n1 30.7%, O=C1CC2(CCN(C(=O)c3cccc([N+](=O)[O-])c3)CC2)Oc2ccccc21 22.7%, COCc1ccc(C(=O)N2CCCC(Nc3ccc(C(C)C)cc3)C2)o1 (stereo not given) 23.2%, CCCC(c1nnnn1Cc1ccco1)N1CCN(c2ccccc2)CC1 (stereo not given) 24%, Cc1cc(Br)ccc1NC(=O)CN1C(=S)NC(C)(C)CC1C (stereo not given) 5.62%, CN1C(=O)c2ccc(C(=O)NCc3ccc4c(c3)OCO4)cc2C1=O 4.66%, O=C(/C(=N/N=C/c1ccc(O)c(O)c1)c1ccccc1)c1ccccc1 32.3%, Oc1ccc(/C=N/N(c2ccccc2)c2ccccc2)cc1O 20.4%, O=C(N/N=C/c1ccsc1)C1CC1 14.3%, O=C(N/N=C/c1ccc2c(c1)OCO2)C1CC1 -8.98%, Cc1cccc(OCc2nnc(SCC(=O)Nc3ncc(C)s3)o2)c1 3.87%, O=C1Nc2ccccc2C1=Nc1ccc(Br)cc1 4.56%, O=C1Nc2ccccc2/C1=N\N1CCOCC1 27.9%, O=C(O)CCCCCNS(=O)(=O)c1cccc2c1C(=O)c1ccccc1C2=O 27%, COc1ccccc1NCCC(=O)O 26.5%, O=C(NCC(c1ccc(F)cc1)N1CCOCC1)c1cccnc1Sc1ccc(Cl)cc1 (stereo not given) 11.1%, Nc1n[nH]c(=S)n1-c1ccc(Cl)cc1 5.6%, CCCn1cnc2cc(NCc3cccc(OC)c3)ccc21 36.7%, CCCn1cnc2cc(NCc3ccccc3O)ccc21 33.9%, COc1ccccc1-n1cnc2cc(NCc3ccccc3O)ccc21 33.3%, CCn1cnc2cc(NCc3ccccc3Cl)ccc21 21.6%, CCCCN(C(=O)CCCSc1nc2ccccc2[nH]1)c1c(N)n(Cc2ccccc2)c(=O)[nH]c1=O 3.22%
